Results with a measured potency or affinity are listed apart.
Target: Protein disulfide-isomerase A6 (Homo sapiens) (UniProt Q15084)
Test: inhibitors of ERp5-mediated insulin aggregation, dose response, biochemical, turbidity, absorbance 650 nm, cherry-picked samples (AID 720566);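 further: negative values mean less insulin aggregation so ERp5 inhibition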
Conditions: Recombinant ERp5 insulin aggregation; series mostly up to 35 µM; activity change, negative = inhibition: at the top concentration;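 active means in all runs, an absorbance decrease of 25% or more of the average positive control decrease; inconclusive means runs conflict, with both active and inactive results; inactive means all runs inactive, opposite-direction effects included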

Sequence of Protein disulfide-isomerase A6 (Homo sapiens) (Q15084 whole entry, looked up): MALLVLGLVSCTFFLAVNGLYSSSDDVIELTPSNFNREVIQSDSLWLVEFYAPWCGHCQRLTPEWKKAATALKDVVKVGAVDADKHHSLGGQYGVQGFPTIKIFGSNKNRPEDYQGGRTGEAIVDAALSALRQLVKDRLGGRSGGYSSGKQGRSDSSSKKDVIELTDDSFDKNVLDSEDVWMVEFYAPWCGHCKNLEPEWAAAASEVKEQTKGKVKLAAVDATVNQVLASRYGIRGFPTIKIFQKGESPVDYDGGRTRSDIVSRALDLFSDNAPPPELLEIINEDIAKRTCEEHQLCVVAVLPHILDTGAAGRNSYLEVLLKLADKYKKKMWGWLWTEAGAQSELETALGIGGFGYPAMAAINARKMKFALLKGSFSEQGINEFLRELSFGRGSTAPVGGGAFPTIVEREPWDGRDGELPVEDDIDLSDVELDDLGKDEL

Activity change, negative = inhibition, inactive:
O=C(C[C@@H]1C[C@H]2c3cc(NC(=O)C4CCC4)ccc3O[C@H]2[C@@H](CO)O1)NCC(F)(F)F 0.372%, COc1ccc2c3c([nH]c2c1)[C@H](CO)N(Cc1ccccc1Cl)CC31CN(C(=O)C2CC2)C1 9.35%, O=C(NCCCN1CCCC1)c1ccc(CS(=O)(=O)c2c(Cl)cccc2Cl)o1 -2.6%, Cc1cc2occ(CC(=O)NNC(=O)c3ccccc3)c2cc1C -18.2%, Cc1noc(C)c1NC(=O)Nc1cccc2c1O[C@H](CN(C)S(=O)(=O)c1ccc(Cl)cc1)[C@@H](C)CN([C@H](C)CO)C2=O -8.97%, CCCNC(=O)C[C@@H]1C[C@H]2c3cc(NC(=O)CC4CC4)ccc3O[C@H]2[C@H](CO)O1 3.18%, CC(=O)Nc1ccc2c(c1)C(=O)N(C)[C@H]1CC[C@@H](CC(=O)NCC3CC3)O[C@H]1CO2 -4.92%, COCCNC(=O)c1ccccc1NS(=O)(=O)c1ccc(C)c([N+](=O)[O-])c1 25%, Cc1noc(C)c1NC(=O)Nc1ccc2c(c1)C(=O)N([C@H](C)CO)C[C@@H](C)[C@@H](CN(C)C(=O)Nc1ccc(F)cc1)O2 0.559%, Cc1cc(Br)cc(Br)c1OCC(=O)NNC(=O)CCC(=O)NCc1ccccc1 0.113%, C[C@@H]1CN([C@H](C)CO)C(=O)c2cccc(NC(=O)Nc3cccc4ccccc34)c2O[C@H]1CN(C)C(=O)Nc1ccc(C(F)(F)F)cc1 -10.1%, Cc1noc(C)c1NC(=O)N(C)C[C@H]1Oc2c(NS(=O)(=O)c3ccc(Cl)cc3)cccc2C(=O)N([C@@H](C)CO)C[C@@H]1C -1.25% [at 30 µM]

From PubChem BioAssay AID720566 (Broad Institute, 2013)
